Bioassay records deposited in PubChem BioAssay by several laboratories.
eIF4E 4G PPI: eIF4E–eIF4G protein interaction inhibitors, primary screen, biochemical, uHTS, TR-FRET, eIF4GI fragment; Eukaryotic translation initiation factor 4E (Mus musculus) + Eukaryotic translation …; TR-FRET eIF4E-eIF4GI(517-606) binding, 2 h; inhibition, % at 21.7 µM; 220,000 compounds, 0.37% hits;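 active means inhibition above about 30%, limit read from the data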;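 further: 0% = full FRET control wells and 100% = background wells lacking eIF4GI fragment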
M18AAP inhibitor: PfM18AAP inhibitors, malaria aminopeptidase, primary screen, biochemical, QFRET, recombinant enzyme; M18 aspartyl aminopeptidase (Plasmodium falciparum 3D7); H-Glu-NHMec fluorogenic cleavage; inhibition, % at 7.35 µM; 290,000 compounds, 1.2% hits;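 active means inhibition above the campaign mean inhibition over all tested compounds plus 3 SD, cut at about 28% in these data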;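 further: 0% = plate median of test compound wells and 100% = 2 mM ZnCl2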
PERK inh: block of dimerizer-induced PERK translation repression, primary screen, PERK inhibitor project, CHO PERK-DD cells, SEAP luminescence, HTS; Eukaryotic translation initiation factor 2-alpha kinase 3 (Homo sapiens), Q9NZJ5; CHO PERK-DD fusion, SEAP luminescence translation reporter; inhibition, % at 5.6 µM; 220,000 compounds, 0.17% hits;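 active means inhibition above the mean inhibition of all tested compounds plus 3 SD, set separately per screening campaign, cut at about 2.9% in these data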;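 further: PERK kinase domain activated by AP20187 dimerizer at 100 nM; 0% = DMSO with dimerizer and 100% = rapamycin at 8.4 µM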
PABP1 MLLE inh: inhibitors of PABP1 MLLE–PAM2 peptide binding, primary screen, biochemical, fluorescence polarization, FITC-PAM2, GST-MLLE | inhibition, % at 20 µM | Polyadenylate-binding protein 1 (Homo sapiens), P11940 | 360,000 compounds, 0.36% hits; in the data active means inhibition above about 35%, passing the limit was not always enough;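 further: plate controls were DMSO wells with GST-MLLE for no effect and wells lacking GST-MLLE protein for full effect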
PABP FP inh: PABP poly(A) RNA binding inhibitors, primary screen, biochemical, fluorescence polarization, uHTS; Polyadenylate-binding protein 1 (Homo sapiens), P11940; inhibition, % at 35 µM; 290,000 compounds, 1% hits; AID 2014, 2009;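 further: calls also rest on retests at 20 µM and on dose response follow-up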
eIF4H FP inh: human eIF4H binding inhibitors, primary screen, translation initiation inhibitor project, biochemical, uHTS, fluorescence polarization. inhibition, % at 35 µM. 290,000 compounds, 0.94% hits. AID 2012, 2009. eIF4H fluorescence polarization binding assay;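 further: calls also rest on retests at 20 µM and on dose response follow-up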
An asterisk follows results filed as active; ? = inconclusive; · = no result shown. Shown are actives, neighbours in structure and some others; about 2.4% of the full set was active somewhere. Unless noted, how the calls were made is not given here.

SMILES	eIF4E 4G PPI	M18AAP inhibitor	PERK inh	PABP1 MLLE inh	PABP FP inh	eIF4H FP inh
O=C(NC(NC(=S)Nc1c(Cl)cc(Cl)cc1Cl)C(Cl)(Cl)Cl)OCc1ccccc1 (stereo unspecified)	-0.9	-10.6	0.2	38.8*	2.3	-13.4
COc1ccc(/C=N/Nc2nncn2N)cc1Br	·	28.2*	·	-15.1	-2.6	7.3
CC(=O)c1c(C)[nH]c(C(=O)OCC(=O)NCc2ccccc2)c1C	·	·	·	-65.2	·	·
Cc1c(OC(C)C(=O)NC(Cc2c[nH]c3ccc(O)cc23)C(=O)O)ccc2c1oc(=O)c1ccccc12 (stereo unspecified)	·	18.0	·	6.9	64.4*	81.2*
Cc1ccc(NC(=S)N(CCCN2CCN(C)CC2)Cc2cccs2)cc1C	1.8	-4.6	0.7	-64.0	105.7*	6.1
O=C(COC(=O)c1ccc(-c2ccc([N+](=O)[O-])cc2)o1)NC(=O)NC1CCCCC1	2.8	1.1	0.7	-0.2	12.2	-9.1
COCCN1Cc2cccc(C(=O)NCc3ccc4c(c3)OCO4)c2C1=O	1.9	28.7*	0.0	-6.4	9.8	6.1
Cc1ccc(C)c(-c2csc(N/N=C/c3ccco3)n2)c1	-4.0	1.6	0.8	8.0	5.3	2.3
O=C(COc1ccc(Br)cc1)NNC(=O)c1ccc(-n2cncn2)c([N+](=O)[O-])c1	·	·	·	57.6*	·	·
Cc1c(Cl)cccc1NC(=O)CNC(=O)c1ccccc1F	0.8	-0.9	0.4	4.5	65.7*	2.4*
O=C(NC(=S)Nc1ccc(S(=O)(=O)N2CCCC2)cc1)c1cccs1	-1.0	-1.1	-0.7	46.6*	1.8	5.6
CCCC(=Nc1ccc(N)cc1)C1=C(O)C(C(=O)OC)C(C)(C)CC1=O (stereo unspecified)	-0.6	19.4	-0.1	9.5	64.3*	57.2*
COc1ccc(CCNC(=S)N2CCN(S(=O)(=O)c3ccc(C)cc3)CC2)cc1	·	·	·	-120.0	·	·
CCCCc1c(O)nc(SCCN(C)C)n(-c2ccccc2)c1=O	-3.8	-1.6	0.4	37.8*	-12.8	-14.3
CC(=O)c1cccc(S(=O)(=O)NC2CCSc3ccccc32)c1 (stereo unspecified)	·	-3.6	·	47.1*	-2.7	-5.2
O=C(NC(c1cccnc1)C(F)(F)F)c1cc(COc2ccc3c(c2)CCCC3)on1 (stereo unspecified)	·	1.1	·	-11.4	-4.6	-1.0
Cc1ccc(NC(=O)CN(C)S(=O)(=O)c2cccc3cccnc23)cc1C	·	3.9	·	-18.4	-4.6	-8.2
CCCCOC(=O)c1sc2nc(N3CCOCC3)c3c(c2c1N)CC(C)(C)OC3	-0.8	-4.4	1.8	4.4	-2.4	-3.6
O=[N+]([O-])c1ccc(-c2ccc(/C=N/Nc3nc(N4CCCC4)nc(N4CCCC4)n3)o2)cc1	-0.5	-1.9	0.7	-40.4	12.3	4.5
O=C(O)CCCC(=O)Nc1ccc(N2CCCC2)cc1	-0.8	8.4	-0.5	12.6	23.7	69.1*
COc1cc(C2CC(=O)Oc3c2c(=O)n(C)c2ccccc32)ccc1O (stereo unspecified)	2.8	7.9	0.4	3.4	23.4	64.4*
O=C(Nc1nnc(C2CC2)s1)C1CCCO1 (stereo unspecified)	0.7	-10.9	0.0	-7.8	69.3	0.7*
O=C(COc1ccc(S(=O)(=O)N2CCOCC2)cc1Cl)N1CCCC1	·	-6.0	·	-4.3	-15.1	-12.1
Cc1ccc(-c2cc[n+](Cc3ccccc3)cc2)cc1	11.2	-5.6	0.2	-8.8	2.5	-1.6
CCCNC(=O)Cc1ncn[nH]1	-3.7	23.3	0.0	3.8	2.2	-0.6
CN(CCC#N)C(=O)COC(=O)c1cc(Cl)cc(Cl)c1N	4.0	2.2	0.8	1.2	10.1	-6.7
CCN(CC)CCNC(=O)C1(O)c2cc(Br)ccc2NC(=O)N1c1c(F)cccc1F (stereo unspecified)	·	-6.7	·	-5.4	-7.4	1.4
